KB-V1 MDR tox – kills drug-selected multidrug resistant KB-V1 cells | KB-V1 MDR cells viability, CellTiter-Glo, 72 h | AID 1347076 | 400,000 tested, 3.4% active | Potency, µM (titrated, usually from 46.1 µM), actives largely listed as cytotoxic; note: % is set by controls: 0 for no effect and ±100 for the full control effect; nearly all actives have a fitted effect of over 60% in size
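Potencies derive from concentration-effect curves fitted to normalized luminescence (CellTiter-Glo) of KB-V1 cells treated for 72 h at 37 degrees C in phenol-red-free DMEM containing 10% FBS.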
HT1080NT lethal – kills 2HG-producing HT-1080-NT fibrosarcoma cells; HT-1080-NT fibrosarcoma viability, CellTiter-Glo ATP luminescence, 48 h; Potency, µM (highest dose often 46.1 µM), for inactives: at the top dose activity, negative = less viability, actives largely listed as cytotoxic; 360,000 tested, 1.6% active; AID 686970;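 note: NT is the 2HG producing partner of a matched IDH1 knockdown line; 0% = DMSO-treated cells and -100% = media-only wells without cells; nearly all actives have a fitted effect of over 55% in size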
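HT-1080-NT; 750 cells/well; 5% FBS RPMI; 48 h compound, 37 degrees C; CellTiter-Glo luminescence; curve fitting and curve-class assignment.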
KB-3-1 tox – kills parental KB-3-1 adenocarcinoma cells; 400,000 tested, 1.4% active; Potency, µM (series often up to 46.1 µM), usual class: cytotoxic; KB-3-1 viability, CellTiter-Glo ATP luminescence, 72 h; note: % is set by controls: 0 for no effect and ±100 for the full control effect; nearly all actives have a fitted effect of over 60% in size
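Cytotoxicity measured as CellTiter-Glo luminescence after 72 h at 37 C. Compound titrations were pinned onto drug-naive KB-3-1 parental adenocarcinoma cells grown in DMEM with 10% FBS, and normalized data fitted to concentration-response curves.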
MCF10A rereplic – DNA re-replication induction in MCF 10a cells; 350,000 tested, 2.9% active; Potency, µM (highest dose often 46.1 µM), for inactives: top-dose activity, positive = re-replication, most hits filed as activators; MCF 10A DNA re-replication, Hoechst nuclear intensity, 48 h; AID 624296; note: % of control where 0% means no effect; nearly all actives have a fitted effect of over 50% in size
HT1080 IDH1KD tx – HT-1080 IDH1 knockdown cell toxicity (counter line) | HT-1080 IDH1 knockdown viability, ATP luminescence, 48 h | Potency, µM (series often up to 46.1 µM), without a hit: top-dose activity, negative = toxicity, usual class: cytotoxic | 360,000 tested, 2% active;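 note: 0% = DMSO wells and -100% = cell-free medium wells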
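Cytotoxicity counter-line: IDH1KD HT-1080, 48 h, CellTiter-Glo. Curves classed by r2, magnitude and activity.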
SW480 rerep – inducers of DNA re-replication in SW480 colon cancer cells; SW480 DNA re-replication, Hoechst DNA content imaging, 48 h; Potency, µM (titrated, usually from 46.1 µM), for the others: at the highest dose re-replication activation, most hits filed as activators; 340,000 tested, 1.8% active; AID 624297; note: % of control where 0% means no effect; nearly all actives have a fitted effect of over 55% in size
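Per well, 250 cells were exposed to pinned compound for 48 hr. Nuclear DNA was visualised with Hoechst (40 min, 37 C) and total object intensity recorded by fluorescence scanning.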
* = called active by the depositor; i = inactive; ? = inconclusive; . = no result given. Hits are enriched below; roughly 8% of the tested compounds scored in any of these assays. Calls come from the whole dose curve; as a rule, active = well fitted curve in the direction sought with a large enough effect; inconclusive = small, poorly fitted or top-dose-only effect, or another doubt; inactive = no such curve, though single readings can be large; an effect the other way counts as inactive or inconclusive. Potency is the fitted concentration of half-maximal effect.

SMILES | KB-V1 MDR tox | HT1080NT lethal | KB-3-1 tox | MCF10A rereplic | HT1080 IDH1KD tx | SW480 rerep
ClC(=C\c1ccccc1)/C=N/N1CCN(c2ccccn2)CC1 | 18.4µM* | 4.2% | i | 11.5% | 8.3% | 1.9%
COc1ccc(C(=O)Oc2c(C)occc2=O)cc1OC | ? | -4.3% | i | 0.1% | -2.5% | -2.3%
Cc1cc2cc(CNC(=S)NCc3ccccc3)ccc2n1C | i | ? | i | 13.0% | -13.6% | -2.6%
COc1ccc(OC)c(Nc2sc(C(=O)c3ccccc3)c(N)c2S(=O)(=O)c2ccccc2)c1 | i | . | i | . | . | .
CCOc1cc(C)c(C(C)C)cc1S(=O)(=O)n1cnc(C)c1 | ? | ? | ? | 9.2µM* | 11.6µM* | ?
Cn1c2c(c(=O)n(C)c1=O)C(c1ccccc1[N+](=O)[O-])CC(=O)N2 (stereo not given) | i | . | i | . | . | .
Cc1c(C(=O)NCC2COc3ccccc3O2)oc2ccc(S(=O)(=O)N3CC(C)CC(C)C3)cc12 (stereo not given) | ? | 0.4% | i | 23.6% | -1.1% | ?
Cc1ccc(S(=O)(=O)N2CCCc3cc(NS(=O)(=O)c4ccccc4)ccc32)cc1 | i | . | i | . | . | .
COc1ccc(OC2(C)CCN(Cc3ccccc3OC(F)F)C2)cc1 (stereo not given) | i | -8.3% | i | . | 0.0% | .
O=C1[C@@H]2[C@H]3CC[C@H](C3)[C@@H]2C(=O)N1O | i | 12.9% | i | 1.16µM* | 8.7% | ?
Nc1nc(Cl)cc(N2CCC(c3cc(-c4ccc(Cl)cc4)n[nH]3)CC2)n1 | 14.6µM* | 22.4µM* | ? | 25.9µM* | 11.2µM* | 16.4µM*
CCOCCc1nn2c(=O)cc(COC(=O)c3ccccc3NC(=O)c3cccs3)nc2s1 | i | . | i | . | . | .
c1ccc(CCNc2c3c(nc4ncnn24)CCC3)cc1 | 11.6µM* | 2.1% | i | -9.7% | -6.0% | -5.8%
COc1ccc(NC(=O)c2ccc(NC(=O)c3cccs3)cc2)cc1 | i | ? | i | 10.0% | ? | 11.8%
CC(=O)c1ccc2noc(-c3ccccc3)c2c1 | ? | 14.4% | i | -3.1% | 0.9% | 25.5%
N=C1C(c2ccccc2)=C(O)CN1c1ccc2c(c1)OCO2 | i | 3.5% | i | 16.4µM* | 20.3% | 2.4%
COc1ccc(NC(=O)CN2C(=O)C(C)(C)c3ccccc32)cc1Cl | ? | . | i | . | . | .
O=C(/C=C/c1ccc(Cl)cc1)NC(=S)Nc1ccccc1C(=O)O | i | ? | i | ? | ? | 16.4µM*
COc1ccc(NC(=O)c2cnc3cc(C)ccn3c2=O)c(OC)c1 | ? | . | i | . | . | .
COc1cc(C(=O)Oc2cccc(Nc3ncnc4ccccc34)c2)cc(OC)c1OC | ? | ? | i | -2.6% | -9.5% | 13.4%
O=[N+]([O-])c1ccc(/C=[N+](\[O-])[C@@H]2CCCC[C@@H]2/[N+]([O-])=C/c2ccc([N+](=O)[O-])o2)o1 | 20.6µM* | -19.8% | ? | 23.1µM* | -1.6% | 2.91µM*
O=C1CCc2cc(S(=O)(=O)Nc3cc(F)cc(Cl)c3)c(F)cc2N1 | i | . | i | . | . | .
O=C(CCSCc1ccc(Cl)cc1)NCc1ccco1 | i | 9.3% | i | 10.9% | 10.6% | -6.4%
Cc1cc2nc(SCCOC(=O)Nc3ccccc3)nc(C)c2cc1C | 20.6µM* | 5.4% | i | 7.8% | 9.6% | 5.4%
COc1ccc(CCNc2nc3c(-c4cccc(C)c4)nnn3c3ccccc23)cc1OC | i | . | i | . | . | .

High-throughput results from PubChem.
